# Laboratory results reported in PubChem BioAssay AID1053126 (Broad Institute, 2014).
# Results with a measured potency or affinity are listed apart. Active and inactive are the calls of the source.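 Rule for the calls: active = cell killing with a fitted half-effect concentration at or below twice the top valid dose; inconclusive = flat curve with 30 to 70 percent drop, or poor fit; inactive = the rest.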
# Assay: HEK293T cell cytotoxicity, dose response, cytotoxicity control, ATP luminescence, cherry-pick, set 6 (AID 1053126)
# Conditions: HEK293T viability, CellTiter-Glo ATP luminescence, 72 h; series mostly up to 26 µM
row,SMILES,outcome
1,Cc1cc(=O)oc2cc(OC(=O)c3cncc(Br)c3)ccc12,inactive
2,CCOC(=O)c1cc2c(=O)n3ccccc3nc2n(C(C)C)c1=NC(=O)c1ccco1,inactive
3,COc1ccc(C2C3=C(CCCC3=O)N(CC(=O)O)C3=C2C(=O)CCC3)cc1,inactive
4,CCN(c1ccccc1)S(=O)(=O)c1ccc(OC)c(NC(=O)CN(C)C)c1,inactive
5,CCC(C)n1c(=N)c(C#N)cc2c(=O)n3cc(C)ccc3nc21 (stereo unspecified),inactive
6,CCCOc1ccc(NC(=O)c2c(-c3ccccc3)noc2C)cc1,inactive
7,CC(=O)Oc1ccc2cc(-c3nc4ccccc4n3C)c(=O)oc2c1,inactive
8,CCOC(=O)c1c(C)n(C)c2ccc(OCC(O)CN3CCC(C)CC3)cc12 (stereo unspecified),inactive
9,Cc1ccc(S(=O)(=O)Nc2ccc(Nc3ccccc3)cc2)cc1,inactive
10,CCN(CC)CCCNc1nc(C)cc(COC)c1C#N,inactive
11,O=c1[nH]c2ccccc2nc1/C=C/c1ccccc1,inactive
12,COc1ccccc1OCc1ccc(C(=O)N(C)c2ccccc2)o1,inactive
13,Nc1cccc2c1C(=O)N(c1ccccc1)C2=O,inactive
14,O=C(COC(=O)c1cc(S(=O)(=O)N2CCCCC2)ccc1N1CCOCC1)c1ccccc1Cl,inactive
15,CC1=C(C(=O)N2CCN(c3cc(C)ccc3C)CC2)C2(CCCCC2)OC1=O,inactive
16,O=C(O)c1ccc(N2N=C(c3ccccc3)CC2c2ccccc2)cc1 (stereo unspecified),inactive
17,O=C(NCc1ccc(F)cc1)C1CCCN1C(=O)Nc1cccc(F)c1 (stereo unspecified),inactive
18,C/C(=N\NC(=O)CC#N)c1cc2ccc(O)cc2oc1=O,inactive
19,CCc1nc(SCC(=O)c2ccccc2)c2ccccc2n1,inactive
20,O=c1[nH]c(Nc2ccccc2Cl)cc2ccccc12,inactive
21,CCN(CC)c1ccc2cc(C#N)c(=O)oc2c1,inactive
